# RE007 growth inh = qHTS Assay for Inhibitors of the HIV-1 protein Vpr; S. pombe RE007 Vpr strain, BacTiter-Glo ATP luminescence, 24 h; AID 651644, 2012; 0.21% of 360,000 active; Potency, µM (doses to about 92.2 µM), usual class: inhibitors; active = well fitted falling curve with a large enough effect; inconclusive = small, poorly fitted or top-dose-only effect; inactive = no such curve, though single readings can be large or run the other way; note: nearly all actives have a fitted effect of over 50% in size
#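 Fission yeast strain RE007, carrying one chromosomally integrated HIV-1 vpr copy, was seeded at OD 0.01 in PMG+AL medium with 23 nL pinned compound. After 24 h at 30 °C and 99% humidity, viability was read by BacTiter-Glo luminescence.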
# LASV entry inh = qHTS for Inhibitors of binding or entry into cells for Lassa Virus; Lassa virus pseudotype entry inhibition, cell reporter; 1.2% of 300,000 active; Potency, µM (titrated, usually from 37.9 µM), actives largely listed as inhibitors; calls by dose curve; tested in HEK293 cells; note: nearly all actives have a fitted effect of over 50% in size
# Sm TGR block = qHTS Assay for the Inhibitors of Schistosoma Mansoni Peroxiredoxins; purified TGR, DTNB reduction, TNB absorbance 405 nm; Potency, µM (highest dose often 114 µM), actives largely listed as inhibitors; 3% of 360,000 active; note: nearly all actives have a fitted effect of over 60% in size
#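 TGR 20 nM + NADPH 100 uM (dispensed conc.), cpd preinc 15 min RT; start with NADPH (500 uM addition) then DTNB (15 mM addition). Kinetic TNB absorbance, 405 nm filter. Four-parameter Hill fit across titration.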
# Marburg entry inh = qHTS for inhibitors of binding or entry into cells for Marburg Virus; 1.8% of 300,000 active; Marburg virus pseudotyped entry inhibition, cell reporter; AID 540276, 2011; Potency, µM (series often up to 37.8 µM), most hits filed as inhibitors; calls by dose curve; tested in HEK293 cells
# HCV inh = qHTS Assay for Inhibitors of Hepatitis C Virus (HCV); Huh7.5.1 HCVcc-Cre infection, luciferase reporter, 44 h; Potency, µM (highest dose often 41.8 µM), usual class: inhibitors; 3.4% of 340,000 active; AID 651820, 2012
#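 Infectious HCV cell culture screen: compound-treated cells (1,000/well, pre-plated 4 h) are infected with HCVcc-Cre at roughly 0.5 moi and grown 44 h. Infection is quantified by luciferase signal after 15 min substrate incubation at room temperature.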
# FMDV inh = High Throughput Screening for Foot and Mouth Disease Virus Antivirals; FMDV antiviral cell-based qHTS; 1.2% of 410,000 active; Potency, µM (doses to about 57.9 µM), actives largely listed as inhibitors; AID 1159524, 2015; calls by dose curve; tested in HEK293T cells; note: read-out not given here; nearly all actives have a fitted effect of over 45% in size
# Numbers stand for hits; – = inactive; ? = inconclusive; · = not tested or not shown; [ ] = another dose, or the depositor's remark. Rows were chosen to be rich in hits. Some 7.2% of all compounds tested hit in one or more screens of this group. Unless noted, calls come from the whole dose curve; as a rule, active = well fitted curve in the direction sought with a large enough effect; inconclusive = small, poorly fitted or top-dose-only effect, or another doubt; inactive = no such curve, though single readings can be large; an effect the other way counts as inactive or inconclusive.
SMILES,RE007 growth inh,LASV entry inh,Sm TGR block,Marburg entry inh,HCV inh,FMDV inh
COCCN1CCN(C(=O)c2cnn(-c3nccc(-c4cc5ccccc5o4)n3)c2C2CC2)CC1,·,·,·,·,·,–
COc1ccc(CNC(=O)c2cnn(-c3ncc4c(n3)-c3ccccc3CC4)c2C)cc1OC,·,·,·,·,·,–
Cc1ccc(CC(=O)N2CCN(c3cccc(C(F)(F)F)c3)CC2)cc1,–,?,–,–,–,–
COc1ccc(NC(=O)CSCc2cc(=O)c3cc(Cl)ccc3[nH]2)cc1,·,–,–,·,·,–
CCN(CC)c1ccc(-c2nc(-c3ccccn3)no2)cc1[N+](=O)[O-],·,–,50µM,–,·,–
CC1=C/C(=C\c2ccc(Br)o2)C(=O)O1,–,–,–,–,–,–
CCn1c(-c2ccccc2F)nc2cc(NC(C)=O)cc(C(=O)NCC3CCOCC3)c21,·,·,·,·,·,–
c1csc(CNc2ccnc(-c3ccoc3)n2)c1,·,·,·,·,·,–
O=C(CCc1ccccc1)Nc1nccs1,–,·,–,·,–,–
O=C(Nc1cccc(S(=O)(=O)NC2=NCCCCC2)c1)c1cc(-c2ccncc2)nc2ccccc12,–,·,–,·,?,–
COc1cc(NC(=O)c2ccco2)c(C(=O)O)cc1OC,–,–,40µM,–,–,–
CCOc1ccc(NC(=O)CCCc2nnc3n(C)c(=O)c4sccc4n23)cc1,·,–,–,·,·,–
Cc1ccc(-n2cc(CNCCCn3ccnc3C)c(-c3ccc(F)cc3)n2)cc1,–,?,–,?,?,–
COc1cccc(Nc2ncc3nc(CCc4ccccc4)c(=O)n(C)c3n2)c1,·,·,·,·,·,–
O=C(NC1CCS(=O)(=O)C1)c1ccc(-c2ccc(Br)cc2)o1 (centres undefined),–,–,–[11.4 µM],–,11.2µM,·
CC(NC(=O)c1ccc2c(c1)CCN2S(=O)(=O)c1ccc(Cl)cc1)c1ccccc1 (centres undefined),·,?,–,?,·,–
Cc1ccc(CNC(=O)CN2C(=O)CSc3c2c(C)nn3-c2ccccc2)cc1,·,–,–,·,·,–
CC1(C)CC(=O)C(CS(=O)(=O)c2ccccc2)=C(Cl)C1,–,·,7.1µM,·,–,–
Cc1ccccc1Nc1cc2ccccc2c(=O)[nH]1,–,–,3.2µM,–,–,–
CCOC(=O)c1cccc(NC(=O)CCn2c(-c3ccc(F)cc3)cc(C(=O)OCC)c2C)c1,·,?,–,·,·,–
COC(=O)c1cccc(C#CC(NP(=O)(c2ccccc2)c2ccccc2)c2ccccc2)c1 (centres undefined),–,·,11.2µM,·,?,?
COc1cc(-c2nc(-c3ccccn3)no2)cc(OC)c1OC,–,–,–,–,4µM,·
COc1ccc(OC)c(CNC(=O)CCCn2c(=O)c3cccn3c3cccnc32)c1,·,–,–,–,·,–
CCOC(=O)C1=C(O)/C(=C\c2ccc(CNC(=O)C(=O)Nc3ccccc3)o2)N=C1C,–,–,8.9µM,–,–,–
Cc1ccc(CN(C)C(=O)c2cccc(S(=O)(=O)N3CCc4ccccc4C3)c2)o1,–,·,28µM,·,?,–
SMILES,RE007 growth inh,LASV entry inh,Sm TGR block,Marburg entry inh,HCV inh,FMDV inh
Cc1cc(N2CCC(C)CC2)nc(NCc2ccccc2)n1,–,18µM,–,?,6.3µM,–
CN(Cc1cccc2cnccc12)C(=O)c1cc(COc2ccc(F)cc2Cl)on1,–,?,–,–,10µM,–
COc1ccc(N2CC(NC(=O)C3CCCCC3)CC2=O)cc1 (centres undefined),·,–,–,·,·,–
O=C(O)/C=C/C(=O)NNC(=O)c1cc(-c2ccccc2)n[nH]1,–,?,40µM,–,–,–
CC1CC(C)CN(C(=O)CSC2=Nc3ccccc3C3=NC(Cc4c[nH]c5ccccc45)C(=O)N23)C1 (centres undefined),–[3.69 µM],2.6µM,–,?,–,–
COc1ccc(O)c(/C=N/NC(=O)c2ccc(OCc3cccc(Br)c3)cc2)c1,–,?,–,?,2.8µM,–
CC(C)C[C@H]1CNC(=S)N1CC1CCN(CCCC2CCCC2)CC1,–,·,·,·,?,–
COc1cc(/C=N/NC(N)=O)cc(Br)c1OCc1ccccc1C,–,–,–,–,–,–

# Compound activity deposited in PubChem BioAssay by National Center for Advancing Translational Sciences (NCATS).
